Test results published in PubChem BioAssay AID485344 (National Center for Advancing Translational Sciences (NCATS), 2010).
Screen size: about 340,000 compounds; about 6,900 (2%) were called active. No stated cut-off is given here; in the data, active means inhibition above about 30%; inactive means below that, where a call was filed. The list comes from a sample in which actives are over-represented; it also holds similar structures and randomly drawn compounds.

Target: D(2) dopamine receptor (Homo sapiens) (UniProt P14416)
Sequence (P14416 whole entry, looked up): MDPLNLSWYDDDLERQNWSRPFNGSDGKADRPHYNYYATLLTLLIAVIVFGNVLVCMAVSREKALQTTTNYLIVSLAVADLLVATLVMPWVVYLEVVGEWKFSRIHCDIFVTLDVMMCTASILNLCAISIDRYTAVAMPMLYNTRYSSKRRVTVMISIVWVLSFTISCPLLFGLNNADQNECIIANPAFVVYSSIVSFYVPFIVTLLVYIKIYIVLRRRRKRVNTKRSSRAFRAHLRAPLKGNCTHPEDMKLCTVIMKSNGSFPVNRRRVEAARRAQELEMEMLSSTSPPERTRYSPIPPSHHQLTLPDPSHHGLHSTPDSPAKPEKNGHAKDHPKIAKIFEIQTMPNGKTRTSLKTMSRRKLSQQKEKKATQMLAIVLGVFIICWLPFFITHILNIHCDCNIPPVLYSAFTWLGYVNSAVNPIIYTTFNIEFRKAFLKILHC
Test: HTS Assay for Allosteric Antagonists of the Human D2 Dopamine Receptor: Primary Screen for Antagonists; further: 0% is about no effect
Settings: HEK293 TREx D2 cells, calcium flux, dopamine EC80; at 10 µM; hits give high values
In short: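 Antagonism is scored as inhibition of an EC80 dopamine-evoked calcium signal in a force-coupled, tetracycline-inducible HEK293 T-REx D2 line, with compound present 180 s before agonist.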

| SMILES | inhibition |
| --- | --- |
| CCN(c1ccccc1)S(=O)(=O)c1cccc(C(=O)NCc2ccccc2CN2CCOCC2)c1 | -43% (inactive) |
| S=C(NN=C1CCN(Cc2ccccc2)CC1)NC1CCCCC1 | 5.59% (inactive) |
| O=C(CN1C(=O)COc2ccccc21)NCCN1CCc2ccccc2C1 | 9.13% (inactive) |
| COc1ccccc1-c1nn(Cc2ccccc2)cc1C(=O)N1CCN(c2ncccn2)CC1 | -14.3% (inactive) |
| CCN(CC(=O)Nc1cc(Cl)ccc1C)C(=O)CSCc1ccc(C)cc1 | -3.18% (inactive) |
| O=C(NC(=O)c1ccccc1)NC(=O)c1ccccc1 | 27% (inactive) |
| CCN(CC(=O)NCc1cccs1)C(=O)c1ccc(OC)c(S(=O)(=O)N2CCOCC2)c1 | 13.8% (inactive) |
| O=[N+]([O-])c1ccccc1Nc1ccc(O)cc1 | 48.5% (active) |
| O=C(NCCC1CCCCN1S(=O)(=O)c1ccc(Cl)cc1)C(=O)NCc1ccco1 (centres undefined) | -13.3% (inactive) |
| Cc1ccc(S(=O)(=O)Oc2ccc(/C=N/NC(=O)c3ccncc3)cc2)cc1 | -6.29% (inactive) |
| O=C(NC1CCCCCC1)C1CCN(C(=O)c2ccc(Cl)cc2)CC1 | -21.8% (inactive) |
| O=C(Cc1ccc(-n2c(=O)[nH]c3ccccc3c2=O)cc1)N1CCN(c2cccc(Cl)c2)CC1 | 11.5% (inactive) |
| O=C(CN1CCN(S(=O)(=O)c2cccc(Cl)c2)CC1)N1CCCCC1 | 14% (inactive) |
| Cc1ccc(S(=O)(=O)N2[C@@H](c3ccccc3F)C(C(=O)O)=CC[C@H]2c2ccc(Cl)cc2)cc1 | 16% (inactive) |
| COc1ccccc1CNC(=O)CCCN1C(=O)NC2(CCCC2)C1=O | 0.109% (inactive) |
| O=C(COC(=O)Cc1ccc(Br)cc1)Nc1ccc(N2CCOCC2)cc1 | 22.4% (inactive) |
| CCOC(=O)COc1ccc(Cl)cc1C1NC(=O)NC(C)=C1C(C)=O (centres undefined) | 30.8% (active) |
| OC(COc1ccc(F)cc1Cl)CN1CCc2ccccc2C1 (centres undefined) | 68.3% (active) |
| Cc1[nH]c2ccccc2c1C(=O)CN1CC(C)CC(C)C1 (centres undefined) | 14.4% (inactive) |
| CS(=O)(=O)N(CC(=O)N1CCCC1)Cc1ccccc1 | 47.1% (active) |

| SMILES | inhibition |
| --- | --- |
| COc1cccc(CNC(=O)CCC2CCCN(C(=O)c3ccc(F)c(Cl)c3)C2)c1 (centres undefined) | 7.84% (inactive) |
| O=C(CCNC(=O)c1ccc(Br)cc1)NCC(c1ccco1)N1CCCCC1 (centres undefined) | 17% (inactive) |
| N#Cc1ccc(C(=O)OCC(=O)NC(=O)NC2CCCCC2)cc1 | -34.5% (inactive) |
| CCOc1ccc(NC(=O)CN(C)C(=O)c2cccc(S(=O)(=O)N3CCCC3)c2)cc1OCC | -1.88% (inactive) |
| COc1ccc(N2CCN(Cc3ccc(Br)s3)CC2)cc1 | -12.7% (inactive) |
| COc1ccccc1C(=O)NCC(=O)OCC(=O)Nc1nnc(-c2ccccc2)o1 | 1.12% (inactive) |
| OCCNCCOc1ccc(Cl)c(Cl)c1 | 33.4% (active) |
| O=C(COC(=O)CCCN1C(=O)c2cccc3cccc(c23)C1=O)NC1CCS(=O)(=O)C1 (centres undefined) | 1.37% (inactive) |
| N#Cc1cccc(NC(=O)C2CCCN(C(=O)c3ccc(Cl)cc3)C2)c1 (centres undefined) | 19.5% (inactive) |
| O=C(NC1CCN(Cc2ccccc2)CC1)c1ccccc1F | 21.8% (inactive) |
| CCOC(=O)C1=C(c2ccccc2)O/C(=C(/C(=O)OC)C(F)(F)F)S1 | 39% (active) |
| CCn1cc(C(=O)N2CCN(Cc3ccc4c(c3)OCO4)CC2)c2cc(OC)c(OC)cc2c1=O | 32.8% (active) |
| CC1CC(C)CN(CC(=O)Nc2ccc(S(N)(=O)=O)cc2)C1 (centres undefined) | -1.67% (inactive) |
| O=C(CN1CCN(c2ccc(O)cc2)CC1)Nc1cc(S(=O)(=O)N2CCOCC2)ccc1Cl | -10.8% (inactive) |
| CCN(CC)C(CNC(=O)CSc1nnnn1-c1cccc(F)c1)c1ccco1 (centres undefined) | -7.6% (inactive) |
| O=C(C(c1ccccc1)c1ccccc1)N1CCN(CC(O)COc2ccccc2)CC1 (centres undefined) | 19.3% (inactive) |
| O=C(CCN1CCN(C/C=C/c2ccccc2)CC1)Nc1ccccc1Cl | 31.9% (active) |
| CCC(C)CCN1CCN=C1N(C)C (centres undefined) | -4.14% (inactive) |
| CC(C)CCN1CCN(Cc2ccc(C(F)(F)F)cc2)CC1CCO (centres undefined) | 14.1% (inactive) |
| O=C(CN1CCN(S(=O)(=O)c2ccc(Cl)s2)CC1)N1CCCCC1 | -11.9% (inactive) |

| SMILES | inhibition |
| --- | --- |
| O=C(CCc1ccccc1)NNC(=O)c1ccc(Br)cc1 | -5.25% (inactive) |
| C/C(=N\NC(=O)CC(C)C)c1c(C(F)(F)F)[nH]n(-c2nc3ccccc3s2)c1=O | -4.59% (inactive) |
| Cc1cccc(-n2c(C)cc(/C=N\NC(=O)c3cccs3)c2C)c1 | 2.76% (inactive) |
| CCOc1ccc(C(C)=O)cc1COC(=O)CN1C(=O)NC2(CCCC2)C1=O | 5.14% (inactive) |
| CC(=O)Nc1cccc(C(=O)OCC(=O)Nc2nnc(-c3ccccc3)o2)c1 | -0.603% (inactive) |
| O=C(CCNC(=O)c1ccccc1)Nc1nc2ccccc2s1 | 9.78% (inactive) |
| Cc1oc(-c2ccccc2F)nc1CS(=O)(=O)CC(=O)NCCCN(C)C1CCCCC1 | 45.2% (active) |
| CCOC(=O)c1cc(-c2ccccc2C)n(Cc2cc(C)no2)n1 | 9.49% (inactive) |
| O=C(CCNC(=O)c1ccccc1Cl)NCc1ccco1 | -26.5% (inactive) |
| Cc1ccc2cc(CCNC(=O)c3c(-c4ccccc4Cl)noc3C)c(=O)[nH]c2c1 | 34% (active) |
| CCN(C(=O)CSc1nc(N)cc(=O)[nH]1)C1CCS(=O)(=O)C1 (centres undefined) | 10.5% (inactive) |
| CC(=O)Nc1ccc(S(=O)(=O)N2CCC(C(=O)N[C@@H](Cc3ccccc3)C(=O)O)CC2)cc1 | -23.4% (inactive) |
| COc1ccc(-c2nc(CN3CCN(c4ncccn4)CC3)c(C)o2)cc1C | 0.804% (inactive) |
| Cc1ccc(S(=O)(=O)N2CCN(C(=O)COC(=O)c3c(C)cc(C)cc3C)CC2)c(C)c1 | -0.571% (inactive) |
| Cc1ccc(CNC(=O)COc2ccc(S(=O)(=O)NC(C)C)cc2)cc1 | 6.5% (inactive) |
| O=C(NCC1CCCO1)c1cc2c(s1)CCCC2 (centres undefined) | 24.5% (inactive) |
| CC(=O)Nc1ccc(S(=O)(=O)N(CCc2ccccc2)CC(=O)N/N=C/c2ccc(C(=O)O)cc2)cc1 | 10.8% (inactive) |
| O=C(CCC(=O)c1cccs1)NC1CCCCCC1 | -3.48% (inactive) |
| Cc1ccc(S(=O)(=O)N(C)CC(=O)OCC(=O)Nc2ccccc2)cc1 | -5.35% (inactive) |
